Here are results for 103 compounds from PubChem BioAssay AID624330 (Southern Research Specialized Biocontainment Screening …, 2012).

Molecules are shown by their SMILES. The whole screen tested about 340,000 compounds, of which about 2,100 (0.62%) were called active. Only a sample is shown. Measured potencies and affinities stand elsewhere. Values without a mark were called inactive.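 The calls were made as follows: active = first-screen hits whose inhibition reached a set limit at any dose in the follow-up dose series; inconclusive = inhibition above the set first-screen limit but never retested; inactive = the rest.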

This experiment deals with Rac GTPase-activating protein 1 (Homo sapiens) (UniProt Q9H0H5). In words: blockers of MgcRacGAP-driven Rac1 GTP hydrolysis – biochemical, ADP Hunter fluorescence, primary and confirmatory, confirmation (AID 624330).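 Also: fluorescence reports GDP produced by GAP-driven GTP hydrolysis.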 To be noted: MgcRacGAP-stimulated Rac1 GTP hydrolysis, at 30 µM, hits give high values, GST-tagged Rac1 F28L mutant substrate.
Rac GTPase-activating protein 1 (Homo sapiens), sequence (Q9H0H5 whole entry, looked up): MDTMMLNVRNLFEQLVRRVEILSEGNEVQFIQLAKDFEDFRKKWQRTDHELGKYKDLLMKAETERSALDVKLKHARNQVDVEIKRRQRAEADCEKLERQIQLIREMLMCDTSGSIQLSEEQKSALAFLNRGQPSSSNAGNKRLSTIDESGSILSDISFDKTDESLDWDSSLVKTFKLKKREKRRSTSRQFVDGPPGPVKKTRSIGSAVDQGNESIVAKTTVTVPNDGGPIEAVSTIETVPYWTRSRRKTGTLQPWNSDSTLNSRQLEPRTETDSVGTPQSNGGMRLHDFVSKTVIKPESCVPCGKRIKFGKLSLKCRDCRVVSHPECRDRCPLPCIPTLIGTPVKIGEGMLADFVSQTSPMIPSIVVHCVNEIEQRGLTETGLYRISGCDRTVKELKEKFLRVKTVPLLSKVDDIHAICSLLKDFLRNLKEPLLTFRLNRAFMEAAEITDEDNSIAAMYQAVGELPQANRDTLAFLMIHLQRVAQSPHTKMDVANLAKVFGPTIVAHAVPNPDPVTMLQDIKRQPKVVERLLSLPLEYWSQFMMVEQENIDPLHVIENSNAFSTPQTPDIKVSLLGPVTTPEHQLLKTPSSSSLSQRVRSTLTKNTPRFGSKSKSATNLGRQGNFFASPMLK
A word on the inhibition: it is the relative decrease from the control value, in per cent. Take `O=C(c1ccco1)N1CCc2ccccc21`: the inhibition is 3.81%. As to `COCC(C)n1c(C)cc(C(=O)CSc2ncccn2)c1C` (stereo not drawn), the inhibition was 8%. On to `CN(CC1COc2ccccc2O1)C(=O)Cn1cc(C(F)(F)F)ccc1=O` (stereo not drawn), for which the inhibition was 0.56%. Consider `CCN(CC)C(=O)C1CCN(Cc2ccc(OCc3ccccc3)cc2)CC1`, for which the inhibition was 15.5%. Consider `NC(=O)C1CCN(Cc2ccc(OCc3ccccc3)cc2)CC1`, for which the inhibition was 21.3%. `CCN(CC)C(=O)C1CCN(Cc2cccc(OCc3ccccc3)c2)CC1`: the inhibition is 19.6%. Consider `CCCCN(C)C(=O)C1CCN(CCCc2ccccc2)CC1`, for which the inhibition was 21.2%. Regarding `NC(=O)C1CCN(Cc2cccc(OCc3ccccc3)c2)CC1`, the inhibition is 21.4%. As to `CCCCN(C)C(=O)C1CCN(Cc2cccnc2)CC1`, the inhibition is 27.6%.

`CCc1c(O)nc(SCC(=O)N2CCOCC2)n(-c2ccccc2)c1=O`: the inhibition was 9.22%. Next, `Cc1cc(NC(=O)COC(=O)CNC(=O)c2cccs2)c([N+](=O)[O-])cc1C`: 10.5%.

As to `O=C1OC(c2ccc(F)cc2)=N/C1=C\c1ccc(Br)o1`, the inhibition was 12.2%. In the case of `NC(=O)CC(NC(=O)c1ccccc1)c1ccc(N2CCN(c3ccccn3)CC2)c([N+](=O)[O-])c1` (stereo not drawn), the inhibition was 6.77%. Next, `CC(C)CCNC(=O)CCCCn1c(=O)[nH]c2ccsc2c1=O`: 1.12%. On to `CCn1cc(C(=O)NC2CCCCC2)c(=O)c2ccc(C)nc21`, for which the inhibition was 6.08%.

As to `CCOc1ccccc1OCCCCOc1ccccc1F`, the inhibition is 8.35%.

In the case of `CCOc1ccccc1C(=O)N[C@H](C(=O)NNC(=O)c1cccs1)C(C)C`, the inhibition was 2.5%. Next, `Cc1ccc(C)c(SCC(=O)NC(=O)NCc2ccccc2)c1`: 6.96%; `Cc1ccc(NC(=O)N2CCCC2C(=O)Nc2ccc(-n3cnnn3)c(C)c2)cc1` (stereo not drawn): -9.47%; `CS(=O)(=O)N1CCN(C(=O)NC23CC4CC(CC(C4)C2)C3)CC1`: -2.26%. Take `CN1CCCN(C2C3CC4CC(C3)CC2C4)CC1` (stereo not drawn): the inhibition was 14.8%.

Consider `C/C(=N/OCC(=O)Nc1ccc(C)cc1C)c1cccs1`, for which the inhibition was 17%. Consider `O=c1cc(-c2ccccc2[N+](=O)[O-])oc2ccccc12`, for which the inhibition was 4.61%. `Nc1c([N+](=O)[O-])c(=O)oc2ccccc12`: the inhibition is 3.99%.

For `CN(C)S(=O)(=O)c1cccc(C(=O)c2nccn2C)c1`, the inhibition is 2.41%. For `Cc1ccc(C(=O)Nc2ncc(C)s2)s1`, the inhibition was 3.92%. Next, `Cc1ccc(-c2nc(C=Nc3ccc(O)cc3)c(O)o2)cc1`: 19%.

For the compound `Cc1ccsc1C=Nc1ccc(O)cc1`, the inhibition is 18.4%. Next, `COc1ccccc1NS(=O)(=O)c1cc(NC(=O)c2ccc(Cl)nc2)ccc1N1CCCC1`: 9.85%; `CCn1nc(C)c(NC(=O)CSc2nnc(-c3ccco3)n2C)c1C`: 5.76%; `Cc1nn(CCCC(=O)Nc2cnn(Cc3ccc(F)cc3)c2)c(C)c1[N+](=O)[O-]`: -3.65%. In the case of `Cc1ccc(C(=O)N2CCCC(Nc3cccc(F)c3)C2)cc1N1CCNC1=O` (stereo not drawn), the inhibition is 7.34%.

On to `O=C(c1cccc(N2CCNC2=O)c1)N1CCCC(Nc2cccc(F)c2)C1` (stereo not drawn), for which the inhibition is -0.6%.

On to `CC(C)c1ccc(NC2CCCN(C(=O)c3cccc(N4CCNC4=O)c3)C2)cc1` (stereo not drawn), for which the inhibition is 9.26%.

`COc1cccc(C(=O)N2CCCC(Nc3ccc(C)c(C)c3)C2)c1` (stereo not drawn): the inhibition is 16.7%. Consider `COc1cc(OC)cc(C(=O)N2CCCC(Nc3ccc(F)cc3)C2)c1` (stereo not drawn), for which the inhibition is 3.07%. Next, `Cc1ccc(NC2CCCN(C(=O)c3ccc(C)c(N4CCNC4=O)c3)C2)cc1C` (stereo not drawn): 15.1%; `CC(C)CNc1nc(N)c([N+](=O)[O-])c(NC2CCCCC2)n1`: 9.84%; `CCc1nn2c(=O)cc(CSCC(=O)Nc3ccccc3Cl)nc2s1`: 10.2%. Next, `Cc1ccc(CN2CCN(Cc3ccc(OC(C)C)cc3)CC2CCO)o1` (stereo not drawn): 8.44%; `Cc1cccnc1NC(=O)CCCNC(=O)c1ccc(Cl)cc1`: 5.51%; `Oc1cccc(CCc2ccccn2)c1`: -0.46%. For `Nc1ccc(CCc2ccccn2)cc1`, the inhibition was -1.15%. Next, `COc1ccc(OCC(=O)OCC(=O)NCc2ccco2)cc1`: 5.26%; `COCCNC(=O)COc1ccc(Oc2ccccc2)cc1`: 8.68%.

Consider `O=C(COc1ccc(Cl)cc1)OCC(=O)N1CCCCCC1`, for which the inhibition was 11.4%. Regarding `O=C(COc1ccc(Cl)cc1)OCC(=O)N1CCCC1`, the inhibition was 8.63%. Next, `COCCNC(=O)COc1cccc(Oc2ccccc2)c1`: 12.7%; `O=C(COC(=O)COc1ccccc1)NCc1ccco1`: 5.42%; `Cc1ccc(CNC(=O)C2CCC(CNS(=O)(=O)c3cccs3)CC2)cc1` (stereo not drawn): 5.1%. Turning to `Cc1cccc(NC(=O)CNC(=O)c2ccc(-n3cncn3)c([N+](=O)[O-])c2)c1C`, the inhibition is 0.04%. Next, `Cc1cc(OC(C)C(=O)NCc2cccnc2)c2c(C)cc(=O)oc2c1` (stereo not drawn): 3.28%; `CC(NS(=O)(=O)c1ccc2c(c1)C(C)(C)C(=O)N2C)c1ccccc1` (stereo not drawn): 3.16%.

Turning to `N/C(=N\c1nc2c(c(=O)[nH]1)CCC2)Nc1ccccc1C(F)(F)F`, the inhibition was -0.36%. Consider `Cn1c(=O)[nH]c(=O)c2c1nc(Br)n2Cc1ccc(Cl)cc1`, for which the inhibition is 8.01%.

Take `CSc1nc2c(c(=O)[nH]c(=O)n2C)n1Cc1ccc(Cl)cc1`: the inhibition is 11.4%. For `O=C(O)CCC(=O)Nc1cccc(-c2nc3ccccc3o2)c1`, the inhibition is -9.77%. As for `CCN(CC)S(=O)(=O)c1ccc2c(c1)c(=O)c(C(=O)N1CCN(c3ccccc3)CC1)cn2C`, the inhibition was 1.44%. Consider `CN(C)CCCN1c2ccccc2Sc2ccc3ccccc3c21`, for which the inhibition was 15.1%.

In the case of `CCN(CC)CCN1c2ccccc2Sc2ccc3ccccc3c21`, the inhibition is 10.6%.

Take `COc1cc(C(C)=O)ccc1OCC(O)CNCC1(N2CCCCC2)CCCCC1` (stereo not drawn): the inhibition is 27.1%. Take `OC(CNCC1(N2CCCCC2)CCCCC1)COc1ccc(Cl)cc1Cl` (stereo not drawn): the inhibition was 17.6%. With `O=C(NCC1CCCO1)c1cc(C(=O)C2CCCCC2)c[nH]1` (stereo not drawn), the inhibition was 4.74%. As for `CCCCCOC(=O)CSc1nc2c(c(=O)[nH]c(=O)n2C)n1Cc1ccc(Cl)cc1`, the inhibition is 1.35%. Regarding `O=C(CSc1ccc(-c2ccco2)nn1)Nc1ccc(F)cc1F`, the inhibition was 9.4%. `COc1ccc(/C=C/C(=O)CCC(=O)O)cc1`: the inhibition is 2.46%. Consider `CN1C(=O)NC(c2ccc(O)cc2)C2=C1CN(c1ccccc1)C2=O` (stereo not drawn), for which the inhibition is 10.4%. For `Cc1ccc(N2CC3=C(C2=O)C(c2ccccc2)NC(=O)N3C)cc1` (stereo not drawn), the inhibition was 6.8%. As for `CSc1ccccc1NC(=S)Nc1cc(C)cc(C)c1`, the inhibition was 9.21%. Turning to `COc1ccc(S(=O)(=O)N2CCOCC2)cc1NC(=O)Cc1ccccc1Cl`, the inhibition was 5.39%.

For the compound `CCN(CC)c1ccc(NC(=O)c2cncc(Br)c2)cc1`, the inhibition was 30.6%.

In the case of `CCN(CC)c1ccc(CNc2ccc(Br)cn2)cc1`, the inhibition was 4.81%.

For `Nc1nc2cc(S(=O)(=O)NC3=NCCCCC3)ccc2s1`, the inhibition was 38.9%. For `O=S(=O)(Nc1nc2c(s1)CCCC2)c1ccc2ccccc2c1`, the inhibition is 8.29%. In the case of `CCc1ccc(C(=O)OCC(=O)Nc2cccc(S(=O)(=O)NC3=NCCCCC3)c2)cc1`, the inhibition was 5.3%. Turning to `O=S(=O)(NC1=NCCCCC1)c1ccc2ccccc2c1`, the inhibition is 2.56%.

Regarding `Cc1ccc(-c2cc(C(=O)N3CCCC3)c3ccccc3n2)s1`, the inhibition is 3.87%.

In the case of `CCCCn1c(N)c(N(CCOC)C(=O)CSc2ccc([N+](=O)[O-])cc2)c(=O)[nH]c1=O`, the inhibition is 9.47%.

For `CC1CC1C(=O)OCC(=O)NNC(=O)c1ccc([N+](=O)[O-])cc1` (stereo not drawn), the inhibition is 2.78%. On to `Cc1ccc(-c2cc(C(=O)N/N=C/c3c(C)nn(-c4ccccc4)c3C)n[nH]2)s1`, for which the inhibition was 3.04%. As for `CC(C)NC(=O)N(C)C[C@H]1Oc2ccc(NS(=O)(=O)c3cn(C)cn3)cc2C(=O)N([C@H](C)CO)C[C@@H]1C`, the inhibition is 12.3%. With `Cc1cc(Br)ccc1NCc1ccccn1`, the inhibition was 23.4%. As for `O=C(CN1CCN(S(=O)(=O)c2ccc(Br)cc2)CC1)Nc1ccc(F)cc1F`, the inhibition is 7.71%. Turning to `CC1(C)CNc2cc([N+](=O)[O-])ccc2S1`, the inhibition is 9.53%. With `CC1(C)CC(=S)Nc2ccccc2S1`, the inhibition is 2.74%. Regarding `CSc1ncccc1C(=O)NC1CCCc2c1cnn2-c1ccc(C)c(C)c1` (stereo not drawn), the inhibition is 3.32%.

For the compound `CCOc1cc(C=NN2CCCCCC2)ccc1O`, the inhibition was 30.4%. With `CCOc1cc(/C=N/N=C/c2ccc(O)c(OCC)c2)ccc1O`, the inhibition was 9.66%. Consider `CCOc1cc(/C=N/n2c(C)nc3sc(C)c(C)c3c2=O)ccc1O`, for which the inhibition was 10%. Consider `CCOc1cc(/C=N/n2cnnc2)cc(Br)c1O`, for which the inhibition was 14.1%. Consider `CN(C)c1nc(C(=O)O)nc(N2CCOCC2)n1`, for which the inhibition was 7.25%.

In the case of `CN(C(=O)c1ccc(NC(=O)Cc2ccc(NC(=O)C3CCCN(C(=O)C4CCCCC4)C3)cc2)cc1)C1CCCC1` (stereo not drawn), the inhibition is 9%. In the case of `O=C(Nc1cccc(NS(=O)(=O)c2ccc(S(=O)(=O)NC3CC3)cc2)c1)c1ccccn1`, the inhibition was 11.8%. Turning to `NC(=O)CSc1nnc(NC(=O)c2cccc(S(=O)(=O)N3CCCCC3)c2)s1`, the inhibition was 7.47%.

In the case of `Cc1c(Cl)cccc1NC(=S)NC1CCCC1`, the inhibition was 8.99%.

Consider `Nc1nc(-c2cccs2)cs1`, for which the inhibition was 18.1%. Turning to `Cc1cc(O)ccc1Nc1nc(-c2cccnc2)cs1`, the inhibition was 28.4%. `CN(C(=O)c1ccco1)c1nc(-c2ccccc2)cs1`: the inhibition was 8.31%.

Turning to `CN(c1nc(-c2ccccc2)cs1)C1CCS(=O)(=O)C1` (stereo not drawn), the inhibition was 8.88%. Take `c1ccc(-c2nc(-c3cccnc3)cs2)cc1`: the inhibition was 7.12%. Take `Oc1ccc(Nc2nc(-c3cccs3)cs2)cc1`: the inhibition was 19.4%. Consider `c1csc(-c2csc(-c3cccs3)n2)c1`, for which the inhibition is 7.41%.

As for `CN(C(=O)c1cccnc1)c1nc(-c2ccccc2)cs1`, the inhibition is 0.25%.
